# Screens from PubChem BioAssay.
# Shown are actives, neighbours in structure and some others; about 3.6% of the full set was active somewhere.
# PHOSPHO1 inh: inhibitors of human PHOSPHO1 phosphatase. Q8TCT1. recombinant PHOSPHO1, absorbance phosphatase assay. inhibition, % at 13.3 µM. actives 1.1% (n = 290,000). AID 1565; in the data active = inhibition above about 60%
# A3A deaminase: inhibitors of human APOBEC3A DNA deaminase. P31941. recombinant A3A, FAM/TAMRA ssDNA deamination fluorescence. inhibition, % at 20 µM. actives 0.41% (n = 330,000);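 active = at least 40% inhibition at 20 µM here, with at most 30% in a related deaminase screen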;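 also: plate controls were A3A with DMSO for no effect and wells lacking A3A enzyme for full effect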
# Target sequence (P31941 whole entry, looked up): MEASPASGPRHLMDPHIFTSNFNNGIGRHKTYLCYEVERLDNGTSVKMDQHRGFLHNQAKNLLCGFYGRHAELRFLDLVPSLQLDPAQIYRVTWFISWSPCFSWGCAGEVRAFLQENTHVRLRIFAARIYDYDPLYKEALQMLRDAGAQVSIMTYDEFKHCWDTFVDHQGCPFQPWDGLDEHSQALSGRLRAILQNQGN
# esBAF inh: blocks esBAF chromatin remodeling in mouse ES cells; Bmi1-luciferase knock-in reporter, 24 h; 100% = twice the neutral-well signal; reporter increase, % at 12.5 µM; actives 2% (n = 350,000); in the data active = activation above about 40%; inconclusive = no clear call, values can overlap the other calls;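 also: 0% = median of the plate's neutral control wells and 100% = double that signal; a rise in the Bmi1 reporter signal indicates esBAF inhibition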
# A3G deaminase: APOBEC3G (human) deaminase inhibition. inhibition, % at 20 µM. recombinant A3G, ssDNA deamination FAM/TAMRA fluorescence. actives 0.28% (n = 330,000). Q9HC16. AID 493012;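 active = inhibition of at least 40% at 20 µM, with no more than 30% in the related APOBEC3A deaminase screen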;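 also: plate controls were DMSO wells with A3G for no effect and wells lacking A3G enzyme for full effect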
# Target sequence (Q9HC16 whole entry, looked up): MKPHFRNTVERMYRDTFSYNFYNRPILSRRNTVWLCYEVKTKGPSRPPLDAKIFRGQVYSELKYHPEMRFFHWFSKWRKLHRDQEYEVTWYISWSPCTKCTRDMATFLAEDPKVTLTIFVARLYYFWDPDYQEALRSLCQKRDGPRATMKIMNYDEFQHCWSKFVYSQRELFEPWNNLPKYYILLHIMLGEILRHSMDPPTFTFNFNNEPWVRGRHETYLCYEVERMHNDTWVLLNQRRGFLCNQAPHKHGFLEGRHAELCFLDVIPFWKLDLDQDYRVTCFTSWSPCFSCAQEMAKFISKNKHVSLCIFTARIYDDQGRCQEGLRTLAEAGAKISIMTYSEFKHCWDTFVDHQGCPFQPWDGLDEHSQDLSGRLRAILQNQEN
# MITF act: increases MITF-driven TRPM1 promoter luciferase signal. actives 0.75% (n = 300,000). activation, % at 12.5 µM. SK-MEL-5 TRPM1-promoter luciferase, 24 h; % of positive control, neutral wells = 0;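 active = mean activation of at least 80% with every replicate also reaching 80%; inconclusive = mean reaches 80% but some replicate falls short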;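 also: 0% = neutral control wells and 100% = parthenolide positive control wells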
# Wnt bcat act: activates Wnt/beta-catenin signaling in a reporter cell assay. actives 1.2% (n = 300,000). activator, plate reader. activation, % at 9.35 µM. AID 743398; in the data active = activation above about 30%, passing the limit was not always enough; inconclusive = no clear call, values can overlap the other calls;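 also: 0% = neutral control wells and 100% = positive control wells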
# An asterisk follows results filed as active; ? = inconclusive; / = not tested or not shown.
SMILES,PHOSPHO1 inh,A3A deaminase,esBAF inh,A3G deaminase,MITF act,Wnt bcat act
O=C(Cc1sc(Nc2ccccc2)nc1-c1ccccc1)NCc1ccccc1,-14,-8,75*,-9,22,7
C[C@@H]1CCCCO[C@@H](CN(C)S(=O)(=O)c2cn(C)cn2)[C@H](C)CN([C@@H](C)CO)C(=O)c2cc(NS(=O)(=O)c3ccc(Cl)cc3)ccc2O1,/,/,0,/,/,/
CCOC(=O)c1cnc(-c2ccccc2)nc1N,17,1,24,-10,40,-1
CNC[C@@H]1Oc2ccc(NS(C)(=O)=O)cc2CC(=O)N([C@H](C)CO)C[C@@H]1C,/,/,-8,/,/,/
CCOc1ccc(N2C(=O)C(Cl)=C(Nc3ccccc3O)C2=O)cc1,55,-9,41*,-9,-17,/
Fc1ccc(-n2[nH]nnc2=S)cc1N1CCCC1,78*,-6,7,1,1,3
Cc1ccc(NC(=O)C2OCCc3ccccc32)cc1C (stereo not drawn),35,-6,58*,1,68,2
CCN1CCN(c2ccc(NC(=O)c3ccc4c(c3)OCO4)cc2)CC1,24,0,11,-2,35,47*
COc1cccc(S(=O)(=O)Nc2ccc3c(c2)C(=O)N(C)C[C@@H](OC)[C@@H](C)CN(C(=O)Cc2cccnc2)[C@@H](C)CO3)c1,/,/,-8,/,/,/
CCCC(=O)Nc1nnc(-c2ccco2)s1,25,-1,22,-5,63,3
COc1ccc(NC(=O)CCS(=O)(=O)c2ccc3c(c2)CCN3C(C)=O)cc1,33,0,-3,-5,-6,-3
C[C@@H]1CN([C@H](C)CO)C(=O)c2cc(NS(=O)(=O)c3ccccc3)ccc2O[C@@H]1CN(C)Cc1ccc(-c2ccccc2)cc1,/,/,-3,/,/,/
C[C@H]1CN([C@@H](C)CO)C(=O)c2cccc(NC(=O)c3ccncc3)c2O[C@H]1CN(C)CC1CCCCC1,/,/,3,/,/,/
O=C(Nc1ccc(-c2noc(-c3ccccc3F)n2)cc1)c1cccs1,8,-4,32,-6,?,11
O=C(c1cccnc1)N1C[C@H]2[C@@H](c3ccccc31)[C@@H](CO)N2CC1CCCCC1,/,/,-4,/,/,/
Cc1ccccc1-c1noc(-c2ccc(Cl)cc2)n1,38,1,?,2,37,?
Nc1c(Cl)ncnc1N/N=C/c1ccccn1,4,/,/,/,/,-2
Cc1ccccc1NC(=S)Nn1cnnc1,9,-2,6,5,-2,0
O=C(Nc1ccc(NC(=O)c2cccs2)cc1)c1ccco1,-4,-1,48*,-4,98*,/
C[C@H](CO)N1C[C@H](C)[C@@H](CN(C)C)Oc2cc(-c3ccncc3)ccc2S1(=O)=O,/,/,1,/,/,/
Cc1cc(C(=O)Nc2ccc(OCc3ccccc3)cc2)c(C)o1,47,0,44*,-2,64,28
CNC(=O)c1c(Br)cnn1-c1ccc(C)cc1,46,-1,84*,0,44,18
O=C1c2ccccc2C(=O)N1CC(O)COCc1ccccc1 (stereo not drawn),50,-4,-4,-7,11,-1
Cc1ccc(-n2nnc3ccccc3c2=O)cc1C,-7,-4,8,-9,86*,/
Cc1cccnc1NC(=O)Nc1ccc(Cl)cc1,34,-5,71*,-3,30,0
SMILES,PHOSPHO1 inh,A3A deaminase,esBAF inh,A3G deaminase,MITF act,Wnt bcat act
O=C(Nc1ccc(F)c(F)c1)c1ccc2c(c1)OCO2,-4,0,58*,1,85*,/
O=C(Nc1ccc(F)cc1)c1cc(-c2ccccc2)no1,-151,-2,/,-7,24,35*
COc1ccc(CN(C)C[C@@H]2Oc3c(NS(=O)(=O)c4ccc(OC)cc4)cccc3C(=O)N([C@@H](C)CO)C[C@@H]2C)cc1,/,/,-1,/,/,/
CCCn1c(=N)n(CC(=O)c2cccs2)c2ccccc21,13,0,-2,3,0,-4
COc1ccccc1NC(=O)Nc1ccc(Br)cn1,0,-1,14,-8,-8,/
C[C@H](CO)N1C[C@H](C)[C@H](CN(C)S(=O)(=O)c2ccccc2)Oc2c(NC(=O)NC3CCCCC3)cccc2C1=O,/,/,-6,/,/,/
Cc1cc(NC(=O)CSc2nnc(-c3ccc([N+](=O)[O-])cc3)o2)no1,68*,5,5,3,-9,0
CN(C)/C=C/C(=O)c1ccc(-n2cccc2)cc1,24,-3,/,-9,42,54*
C[C@H](CO)N1C[C@H](C)[C@H](CN(C)Cc2cccnc2)Oc2cc(C#C[C@@H](C)O)ccc2S1(=O)=O,/,/,0,/,/,/
c1ccc2nc3c(nc2c1)[nH]c1ccccc13,15,0,/,-1,13,93*
Cc1ccc(C(=O)NNC(=S)NC(=O)c2ccc(Cl)cc2Cl)cc1,76*,-1,/,-3,4,7
COc1ccc(NC(=O)Nc2cccc3c2O[C@@H](CN(C)C(=O)Nc2ccc4c(c2)OCO4)[C@@H](C)CN([C@@H](C)CO)C3=O)cc1,/,/,18,/,/,/
COCC(C)n1c(C)cc(C(=O)CSc2nnc(Nc3ccccc3F)s2)c1C (stereo not drawn),80*,4,/,-3,4,/
Cc1sc2nc3ccc(N4CCCCC4)nn3c(=O)c2c1C,41,-4,-5,6,121*,-2
CCC(=O)Nc1cc2nn(-c3ccccc3)nc2cc1Cl,18,3,36,1,7,38*
O=C(N/N=C/c1cn(-c2ccccc2)nc1-c1cc2ccccc2o1)c1cccnc1,-1,-3,/,-7,7,73*
Cc1nc(Nc2ccccc2)sc1C(=O)c1ccccc1,8,-4,/,-7,/,42*
Cc1ccc(S(=O)(=O)Nc2ccc3c(c2)C(=O)N([C@H](C)CO)C[C@H](C)[C@H](CN(C)C(=O)CCCN(C)C)OCCCC[C@H](C)O3)cc1,/,/,2,/,/,/
COc1ccccc1-c1noc(-c2cc(OC)c(OC)c(OC)c2)n1,5,-3,4,-6,/,/
c1ccc(OCc2nc3ccccc3s2)cc1,7,-1,-6,-2,/,/
